Test results: PubChem BioAssay AID1619 (SRMLSC, 2009)
Screen size: about 220,000 compounds; about 830 (0.38%) were called active. These entries were drawn from the full list. Entries with a potency or affinity are not part of this list. A number with no mark means an inactive call.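 Rule for the calls: active = compound inhibiting the enzyme by more than half at any dose during confirmatory dose-response retesting; inconclusive = strong single-dose inhibitors picked by rank but not retested; inactive = the rest.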

Each compound was assayed against Leucine aminopeptidase (Plasmodium falciparum (isolate 3D7)) (UniProt Q8IL11) (assay: P. falciparum M17LAP inhibitors, primary screen, biochemical, fluorogenic H-Leu-NHMec substrate, 1536-well (AID 1619;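 note: plate controls were full reaction with DMSO carrier for no effect and no enzyme background for full effect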)). Details: recombinant M17LAP, H-Leu-NHMec fluorogenic kinetic assay; at 30 µM; active compounds read high.
Chain of Leucine aminopeptidase (Plasmodium falciparum (isolate 3D7)) (Q8IL11 whole entry, looked up): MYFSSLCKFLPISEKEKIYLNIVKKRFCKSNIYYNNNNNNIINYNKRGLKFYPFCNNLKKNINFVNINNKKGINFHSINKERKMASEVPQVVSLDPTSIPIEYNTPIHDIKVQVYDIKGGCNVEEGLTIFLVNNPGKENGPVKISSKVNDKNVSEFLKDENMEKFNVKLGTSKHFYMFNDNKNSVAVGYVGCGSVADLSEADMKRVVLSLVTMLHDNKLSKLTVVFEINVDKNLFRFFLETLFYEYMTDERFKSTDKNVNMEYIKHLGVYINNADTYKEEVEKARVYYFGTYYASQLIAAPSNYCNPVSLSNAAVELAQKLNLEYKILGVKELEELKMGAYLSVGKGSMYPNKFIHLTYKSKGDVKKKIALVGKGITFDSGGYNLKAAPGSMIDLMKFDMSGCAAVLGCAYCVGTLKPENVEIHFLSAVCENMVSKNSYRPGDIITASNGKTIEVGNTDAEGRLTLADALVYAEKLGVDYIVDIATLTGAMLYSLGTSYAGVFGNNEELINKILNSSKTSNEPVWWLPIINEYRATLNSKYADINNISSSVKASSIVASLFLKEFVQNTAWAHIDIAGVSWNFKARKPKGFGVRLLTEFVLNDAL

Compound | inhibition [%]
COC(=O)c1cn(C(=O)c2cccc(C)c2)c2ccccc12 | 1.71
Cc1cccc(C(=O)NC(=S)NNC(=O)COc2ccc(Cl)cc2)c1 | 8.45
O=C(NNC(=S)NC(=O)c1cccnc1)c1ccc(Cl)cc1 | 71.2
Cc1cccc(C(=O)NC(=S)Nc2ccccc2C(=O)O)c1 | 3.36
Cc1ccc(C(=O)NC(=S)NNC(=O)COc2ccccc2C)cc1 | -0.9
Cc1cccc(NC(=S)NNC(=O)Cc2ccccc2)c1 | 15.6
O=C(Cc1ccccc1)NNC(=S)NC(=O)c1cccnc1 | 13.8
Cc1cccc(C(=O)NC(=S)NNC(=O)c2ccc(Cl)cc2)c1 | 86.2
O=C(NC(=S)NNC(=O)c1ccccc1F)c1cccnc1 | 5.36
O=C(O)c1ccc2c(c1)SC1=NS(=O)(=O)CCN12 | -2.18
CCN1CCN(C(=O)CSc2cc(=O)n(CC)c3ccccc23)CC1 | 4.46
CCC(C)NC(=O)CS(=O)Cc1nc(-c2ccccc2C)oc1C (centres undefined) | 2.41
Cn1c(N)c(C(=O)c2ccc(F)cc2F)c(=O)n(C)c1=O | 5.53
COC(=O)[C@H](Cc1ccccc1)NC(=O)O[C@H]1C(=O)c2ccc(OC)cc2O[C@@H]1c1ccc2c(c1)OCO2 | -10.7
O=C(O)C1CCCCC1C(=O)Nc1ccc(-c2ccccc2)cc1 (centres undefined) | 6.02
CCCOC(=O)c1ccc(NC(=O)C2C3CCC(C3)C2C(=O)O)cc1 (centres undefined) | 43.4
O=C(O)[C@H]1CCCC[C@H]1C(=O)Nc1ccc(Nc2ccccc2)cc1 | 54.9
CN(C(=O)c1ccc(NC(=O)C2CC=CCC2C(=O)O)cc1)c1ccccc1 (centres undefined) | 45.1
CC(=O)Nc1ccc(NC(=O)[C@@H]2CCCC[C@@H]2C(=O)O)cc1 | -3.15
O=C(O)Cc1ccc(NC(=O)C2CC=CCC2C(=O)O)cc1 (centres undefined) | 11.1
COC(=O)c1ccc(NC(=O)C2C3CCC(C3)C2C(=O)O)cc1 (centres undefined) | 39
CC(=O)Nc1ccc(NC(=O)C2CCCCC2C(=O)O)cc1 (centres undefined) | 8.65
O=C(O)CCSCCCN1C(=O)c2cccc3cccc(c23)C1=O | 8.08
CCCc1cc(=O)[nH]c(SCC(=O)Nc2cc(C)on2)n1 | 3.41
Cc1ccc(C2CC(C(F)(F)F)n3nc(C(=O)Nc4c(C)n(C)n(-c5ccccc5)c4=O)cc3N2)cc1 (centres undefined) | 2.06

Compound | inhibition [%]
COc1ccc(NC(=O)c2ccc(-n3c(C)ccc3C)cc2)c(OC)c1 | 4.59
Cc1nc(C)c(-c2csc(Nc3ccc(F)cc3)n2)s1 | -0.33
Cc1ccc(Oc2ncc(-c3ccc(Cl)cc3)cn2)cc1 | -3.58
CCOC(=O)N1CCN(c2cc(N)c([N+](=O)[O-])cc2F)CC1 | -0.96
Cc1ccc(C(=O)Nc2ccn(Cc3ccc(F)cc3)n2)o1 | 2
COc1ccc(C(=O)Nc2cccc(C(=O)NCc3ccccc3)c2)cc1 | 3.07
Oc1ccc(C(c2nnnn2CCc2ccccc2)N2CCN(c3nc4ccccc4s3)CC2)cc1 (centres undefined) | 3.87
CCOC(=O)NCc1ccc(Cl)c(Cl)c1 | -9.33
CC(C)(C)OC(=O)CN1C(=O)C(Sc2n[nH]c(-c3ccccc3)n2)CCc2ccccc21 (centres undefined) | 3.43
CCSc1nc(N)nc(-c2cccs2)c1C#N | 5.48
CN(Cc1ccccc1)Cc1nc2c([nH]1)c(=O)[nH]c(=O)n2C | -7.23
CC(NC(=O)c1cccnc1)C(c1cccs1)N1CCN(C)CC1 (centres undefined) | 0.81
O=C(O)Cc1ccc(NC(=O)C2CCCCC2C(=O)O)cc1 (centres undefined) | 19
CN(C1CCCCC1)S(=O)(=O)c1ccc(NC(=O)C2CCCCC2C(=O)O)cc1 (centres undefined) | 44
CCOC(=O)N1CCN(C(=O)c2ccc(CS(=O)(=O)c3c(Cl)cccc3Cl)o2)CC1 | 3.87
CCCCOc1ccc(C(=O)OCC(=O)Nc2cc(C)on2)cc1 | 2.23
CCOC(=O)c1c(CSCc2ccccc2)oc2ccc(O)c(CN(C)C)c12 | -2.1
Cc1ccc2c(=O)[nH]c(Cc3ccccc3C(=O)O)nc2c1 | 2.27
Cc1ccc(NN=C2c3ccccc3-c3ccccc32)cc1 | 5.01
Cc1ccc(N/N=C2/CCCNC2=O)cc1 | 40.4
Cc1ccc(N(CC(O)CN2C(=O)NC(C)(C)C2=O)S(=O)(=O)c2ccc(C)cc2)cc1 (centres undefined) | -16.4
Fc1ccc(N/N=C/c2ccncc2)c(F)c1 | -6.64
O=C(O)c1ccc(/C=N/NC(=O)c2ccc(F)cc2)cc1 | 7.3
Cc1ccc(/C=N/Nc2cccc(C(=O)O)c2)s1 | 53.6
CC(C)(C)c1ccc(/C=N/Nc2cccc(C(=O)O)c2)cc1 | 12.1

Compound | inhibition [%]
Cc1ccc(/C=N/Nc2ccc(Cl)c(C(=O)O)c2)s1 | 49.5
O=C(O)c1ccc(/C=N/Nc2cccc(C(F)(F)F)c2)cc1 | 16.4
O=C(O)c1ccc(N/N=C/c2ccc(F)c(F)c2)cc1 | 50.5
O=C(O)c1ccc(N/N=C/c2ccc(-c3ccccc3)cc2)cc1 | 2.22
C=CCNC(=O)CN1CCC(NC(=O)c2ccco2)CC1 | 4.27
Cc1ccc(/C=N/NC(=O)Cn2cncn2)cc1 | 2.86
CC(=O)N1CCN(c2ccc(NC(=O)c3ccc4c(c3)OCO4)cc2)CC1 | -9.38
COc1ccc(C2Nc3ccccc3C(=O)N2c2ccccc2)cc1CN1CCOCC1 (centres undefined) | -163
CC(/C=C/c1ccc2c(c1)OCO2)=N/NC(=O)c1cccnc1 | 17.2
Cc1ccc(NNC(=O)c2ccc(Cl)cc2)nn1 | 17.4
COc1ccc(/C=N/Nc2ccc(C(=O)O)cc2)cc1OC | 25.7
COc1cc(/C=N/Nc2ccc(C(=O)O)cc2)ccc1O | 22.3
CCOc1ccc(OCC)c(NC(=O)C2CCCN(S(=O)(=O)c3c(C)noc3C)C2)c1 (centres undefined) | 3.89
COc1ccc(OC)c(N/C=C2/CCCCC2=O)c1 | 5.47
CC(=O)COc1ncn(-c2ccccc2)n1 | 42.4
NC(=O)COc1ncn(-c2ccccc2)n1 | 1.05
CCCCC(=O)Nc1nnc(-c2ccc(OC)cc2)s1 | 4.4
O=C(CN1C(=O)NC2(CCCC2)C1=O)OCc1cc(=O)n2cc(Br)ccc2n1 | -0.9
O=C1CCCCN1CCc1c[nH]c2ccccc12 | 15.4
COc1ccc(-n2nc3c(N)n[nH]c3cc2=O)cc1 | -0.44
COc1ccc(N2CCN(c3n[nH]c(N)n3)CC2)cc1 | 0.79
O=C(CC12CC3CC(CC(C3)C1)C2)NC(=S)NCc1ccccc1 | -4.21
Cc1cccnc1CN1CCN(C(=O)c2cc(COc3ccc4ncccc4c3)on2)CC1 | 0.97
Cc1ccccc1NC(=O)c1cnc2ccccn2c1=O | 2.31
Cn1ncc(N)c1C(=O)Nc1cccc(C(F)(F)F)c1 | 1.2

Compound | inhibition [%]
O=C(Nc1cccc(C(F)(F)F)c1)c1cccnc1 | -1.75
CSc1nc2nc3c(cc2c(=O)n1-c1ccc(C)cc1)COC(C)(C)C3 | 3.67
CCc1ccc(CN(C)C(=O)CCc2nnc(Cc3cccc(C)c3)o2)nc1 | -6.64
Cc1cccc(C)c1NC(=O)CSCC(=O)O | 4.91
Cc1cccc(C)c1NC(=O)CSCCO | 0.75
CCOC(=O)CSc1nc(-c2ccccc2)nc2ccc(C)cc12 | 2.78
CC1CN(c2nc(-c3ccccc3)nc3ccccc23)CC(C)O1 (centres undefined) | 4.44
Cc1ccc(/C=c2\sc3nc(-c4ccco4)nn3c2=O)o1 | 42.2
CCN(CC)c1ccc(/C=c2\sc3nnc(-c4ccccc4Cl)n3c2=O)cc1 | 1.48
CCN(CC)c1ccc(/C=c2/sc3nnc(-c4ccccc4C)n3c2=O)cc1 | 9.78
Cc1ccc(/C=c2\sc3nc(-c4cccs4)nn3c2=O)o1 | 79.6
CCc1ccc(NC(=O)C(C)Nc2ccc(S(=O)(=O)NC(C)=O)cc2)cc1 (centres undefined) | 3.98
O=[N+]([O-])c1cccc(-c2nnn(C34CC5CC(CC(C5)C3)C4)n2)c1 | -10.4
COc1ccc(N(CC(=O)Nc2ccc3c(c2)OCO3)S(=O)(=O)c2ccc(C)cc2)cc1OC | -12.9
COc1ccc(C(=O)CC2OC(=O)c3c2ccc(OC)c3OC)cc1 (centres undefined) | 9.31
COc1ccc2c(c1OC)C(=O)OC2CC(=O)c1ccc(O)cc1 (centres undefined) | 14.4
O=C(O)Cn1cc(/C=C2\SC(=O)N(c3ccccc3)C2=O)c2ccccc21 | 15
CC(C)n1cc(/C=C2\NC(=O)N(c3cccc(Cl)c3)C2=O)c2ccccc21 | -7.4
CCOc1ccc(Nc2cc(=O)oc3ccccc23)cc1 | 4.7
Cc1cccc(N2CCN(S(=O)(=O)c3ccc4c(c3)CCN4C(=O)CCC(=O)O)CC2C)c1 (centres undefined) | -2.93
CCN(CC)C(=O)CSc1nnnn1-c1ccc(F)c(Cl)c1 | -1.03
CNC(=S)Nc1ccc(C)cc1 | 3.68
Cc1ccc(NC(N)=S)cc1 | 18.7
O=C(CN1C(=O)C2C3C=CC(C3)C2C1=O)Nc1ccc2nccnc2c1 (centres undefined) | 1.82
